dFosB act-1: activators of delta FosB homodimer, primary screen, biochemical, fluorescence polarization, TAMRA-CDK5 oligo, single point. purified delta FosB; percent of positive-control signal above neutral wells. hit rate 0.99% among 340,000. activation, % at 25 µM. Protein FosB (Mus musculus), P13346;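 active = mean activation above about 17%, with every replicate also reaching it, limit read from the data, passing the limit was not always enough; inconclusive = only one of the two conditions met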
Target sequence (P13346 whole entry, looked up): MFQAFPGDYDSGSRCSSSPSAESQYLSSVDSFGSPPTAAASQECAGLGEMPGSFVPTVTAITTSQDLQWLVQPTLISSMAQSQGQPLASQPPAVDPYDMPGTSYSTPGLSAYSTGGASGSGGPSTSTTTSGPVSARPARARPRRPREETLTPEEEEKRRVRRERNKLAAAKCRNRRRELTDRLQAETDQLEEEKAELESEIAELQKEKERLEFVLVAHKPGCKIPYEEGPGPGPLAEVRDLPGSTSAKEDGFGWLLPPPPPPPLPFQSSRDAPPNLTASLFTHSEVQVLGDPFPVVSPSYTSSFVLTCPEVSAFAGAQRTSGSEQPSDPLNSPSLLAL
RAD52 anneal inh: RAD52 DNA annealing inhibitors, primary screen, biochemical, FRET, single point, set 2 | DNA repair protein RAD52 homolog (Homo sapiens), P43351 | recombinant RAD52 DNA annealing, FRET fluorescence | inhibition, % at 18.7 µM | hit rate 0.46% among 360,000 | AID 651710, 2012;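 active = every replicate showing at least 50% inhibition; inconclusive = mean inhibition at least 50% but not in every replicate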
N-glyco inh: increase of ERlucT glycosylation luciferase signal, primary screen, N-linked glycosylation inhibitor project, D54 ERlucT cells, luminescence, set 2 | AID 588692, 2011 | hit rate 0.23% among 360,000 | reporter increase, % at 12.5 µM | D54 ERlucT glycosylation luciferase reporter, 24 h; percent of 100 nM tunicamycin response;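 active = mean luciferase reporter signal, scaled so untreated is 0 and the glycosylation-blocking control 100, at or above a set limit in every replicate; inconclusive = mean reaches the limit but not every replicate does; inactive = mean below the limit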;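 note: luciferase carries N-glycosylation sites so blocking glycosylation raises the light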
F508del corr: F508del CFTR correction, initial screen, CFBE line, single point; activity (quench increase), % at 7.58 µM; CFBE cells, YFP halide quenching; stimulated with forskolin plus potentiator P3; % fluorescence drop versus neutral controls; hit rate 0.36% among 350,000; AID 720511, 2013;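 active = mean added fluorescence quench of at least 8% versus neutral control, with both replicates also reaching 8%; inconclusive = only one of the mean or replicate conditions met; inactive = mean below 8% and not both replicates reaching 8%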;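 note: cells transiently co-express mutant CFTR-F508del with the halide-sensitive YFP; corrector assay measuring rescue of mutant channel to the surface after 24 h compound exposure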
RAD54 branch: inhibitors of human RAD54 branch migration, primary screen, biochemical, fluorescence, single point; DNA repair and recombination protein RAD54-like (Homo sapiens), Q92698; RAD54 Holliday junction branch migration, FAM/BHQ fluorescence; AID 602329, 2012; inhibition, % at 10.4 µM; hit rate 0.14% among 360,000;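 active = mean normalized replicate activity at least 40 and at least half of replicates scoring 40 or more; inconclusive = only one of the two criteria met; inactive = mean below 40 and under half of replicates reaching 40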;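 note: inhibitors cause a drop in the FAM fluorescence signal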
PvdQ acylase: P. aeruginosa PvdQ acylase inhibitors, primary screen, biochemical, fluorescence, plate reader and imaging, single point; inhibition, % at 10 µM; AID 488965, 2010; hit rate 0.063% among 340,000; purified PvdQ acylase; in the data active = inhibition above about 30%, passing the limit was not always enough; inconclusive = no clear call, values can overlap the other calls
dFosB act-2: activators of mouse delta FosB DNA binding, confirmation, biochemical, fluorescence polarization, TAMRA-CDK5 oligo, cherry-picked samples | shares compounds with dFosB act-1 | purified delta FosB; normalised: neutral wells 0, positive control 100 | activation, % at 24.9 µM | 2,400 tested, under 10 active;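 active = highest replicate activation at or above 34% and every replicate reaching that threshold; inconclusive = meets only one of the two criteria; inactive = meets neither criterion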;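 note: higher polarization means more probe DNA bound by delta FosB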
Large screens that a line does not name were inactive (follow-up assays come after a bar, where shown). Rows were chosen to be rich in hits. Some 1.5% of all compounds tested hit in one or more screens of this group.

CCC(C)C(NC(=O)c1ccccc1NC(=O)c1ccco1)C(=O)NNC(=O)c1ccc(OC)cc1 (stereo unspecified)	none
O=C(CNC(=O)c1ccc2ccccc2c1)OCC(=O)N1CCN(S(=O)(=O)c2ccc3ccccc3c2)CC1	dFosB act-1 22 (no result: F508del corr) | dFosB act-2 inactive
COc1ccc(CNC(=O)Cn2ncn3c(cc4ccccc43)c2=O)cc1	dFosB act-1 73 | dFosB act-2 inactive
COCC(=O)N1C[C@@H](C)[C@H](OC)CN(C)C(=O)c2ccc(NC(=O)c3ccc(F)cc3)cc2OC[C@@H]1C	none (no result: dFosB act-1, N-glyco inh, PvdQ acylase)
NCCCCCc1cn([C@@H](CCC(=O)O)C(=O)NCCCCCCCCCCC(=O)N2CCNCC2)nn1	none
O=C(Cc1ccccn1)NCC[C@@H]1CC[C@H](NS(=O)(=O)c2ccc(Cl)cc2)[C@@H](CO)O1	none (no result: dFosB act-1, N-glyco inh, PvdQ acylase)
C[C@H](O)C#Cc1cnc2c(c1)C(=O)N([C@@H](C)CO)C[C@@H](C)[C@H](CN(C)C(=O)Cc1ccccn1)O2	none (no result: dFosB act-1, N-glyco inh, PvdQ acylase)
Cc1cccc(C)c1NC(=O)COC(=O)c1ccc(N2CCCC2)c([N+](=O)[O-])c1	dFosB act-1 51 (no result: RAD52 anneal inh, F508del corr, RAD54 branch) | dFosB act-2 inactive
Cc1ccc(-c2ccc(C3[C@H]4CNC[C@@H]3N4S(=O)(=O)c3ccccc3)cc2)cc1 (stereo partly specified)	none (no result: dFosB act-1, N-glyco inh, RAD54 branch, PvdQ acylase)
C[C@H](CO)N1C[C@H](C)[C@H](CN(C)Cc2ccc(-c3ccccc3)cc2)Oc2ccc(N(C)C)cc2C1=O	none (no result: dFosB act-1, N-glyco inh, PvdQ acylase)
Cc1c(Cl)cccc1NC(=O)Cn1cc(C(F)(F)F)cc(Cl)c1=O	dFosB act-1 57 (no result: F508del corr, RAD54 branch) | dFosB act-2 inactive
C[C@H]1CN([C@@H](C)CO)C(=O)c2cccc(NC(=O)c3cnccn3)c2O[C@@H]1CN(C)C(=O)Nc1ccccc1	none (no result: dFosB act-1, N-glyco inh, PvdQ acylase)
COC(=O)C[C@@H]1CC[C@H]2[C@@H](COC[C@@H](O)CN2CCC(F)(F)F)O1	none (no result: dFosB act-1, RAD52 anneal inh, N-glyco inh, PvdQ acylase)
CN1/C(=C/C=N/n2cnnc2)C(C)(C)c2ccccc21	dFosB act-1 20 (no result: RAD52 anneal inh, F508del corr, RAD54 branch) | dFosB act-2 inactive
CCc1cccc2c(C(=O)COC(=O)c3ccc(O)cc3)c[nH]c12	dFosB act-1 36 | dFosB act-2 inactive
C=CCNc1nc(Cl)nc(Nc2ccc([N+](=O)[O-])cc2)n1	none (no result: RAD54 branch)
COc1ccc(-c2cc3c(=O)n(CC(=O)NCc4ccc(F)cc4)ncn3n2)cc1	dFosB act-1 101 | dFosB act-2 inconclusive
O=C(C[C@H]1C/C=C\CC[C@@H](Cc2ccc(F)cc2)C(=O)O[C@@H](c2ccccc2)CNC1=O)N[C@@H](CO)Cc1ccccc1	dFosB act-1 116 | dFosB act-2 inactive
COc1cccc(NC(=O)COc2ccc3c(c2)CCC3)c1	none (no result: RAD54 branch)
COc1ccc2c3c(n(C)c2c1)[C@@H](CO)N(C(=O)C1CC1)CC31CN(C(=O)CN(C)C)C1	none (no result: dFosB act-1, N-glyco inh, RAD54 branch, PvdQ acylase)
O=C(CCC(=O)Nc1ccccc1)NNC(=O)C(c1ccccc1)c1ccccc1	dFosB act-1 42 (no result: RAD52 anneal inh, F508del corr) | dFosB act-2 inactive
CC(C)CNc1ncnc2c1sc1nc(N3CCOCC3)c3c(c12)CC(C)(C)OC3	none (no result: RAD52 anneal inh, F508del corr)
CNC(=O)c1c[nH]c2ccc(S(=O)(=O)Nc3cccc(SC)c3)cc2c1=O	dFosB act-1 19 | dFosB act-2 inactive
COC(=O)COc1ccc(/C=C2\SC(=O)N(CC(=O)Nc3ccccc3F)C2=O)cc1	dFosB act-1 33 | dFosB act-2 inactive
O=C(CSc1nc2ncc(Cl)cc2[nH]1)c1c[nH]c2ccccc12	dFosB act-1 22 | dFosB act-2 inactive
O=C1N[C@H](Cc2ccccc2)COCc2cn(nn2)CC[C@H]1Cc1ccccc1	none (no result: dFosB act-1, N-glyco inh, F508del corr, RAD54 branch, PvdQ acylase)
